The record followed here is the supplement of paper PMC10849652.

About 8,800 targets were measured; listed, in parts, are those with a hit and a random draw of the rest. About 0.5% of all pairs of compound and target were hits. Unmarked numbers belong to inactive results.

UniProt O75208, sequence (O75208 whole entry, looked up): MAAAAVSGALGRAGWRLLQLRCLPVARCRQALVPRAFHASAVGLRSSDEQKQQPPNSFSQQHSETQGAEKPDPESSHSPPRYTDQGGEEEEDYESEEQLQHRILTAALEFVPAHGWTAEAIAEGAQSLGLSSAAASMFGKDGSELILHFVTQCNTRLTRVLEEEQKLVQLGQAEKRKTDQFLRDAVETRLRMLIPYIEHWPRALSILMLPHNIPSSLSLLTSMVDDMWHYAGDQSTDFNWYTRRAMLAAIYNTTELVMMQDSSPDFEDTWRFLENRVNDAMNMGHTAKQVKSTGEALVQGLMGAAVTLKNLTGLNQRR
UniProt Q8IY22, sequence (Q8IY22 whole entry, looked up): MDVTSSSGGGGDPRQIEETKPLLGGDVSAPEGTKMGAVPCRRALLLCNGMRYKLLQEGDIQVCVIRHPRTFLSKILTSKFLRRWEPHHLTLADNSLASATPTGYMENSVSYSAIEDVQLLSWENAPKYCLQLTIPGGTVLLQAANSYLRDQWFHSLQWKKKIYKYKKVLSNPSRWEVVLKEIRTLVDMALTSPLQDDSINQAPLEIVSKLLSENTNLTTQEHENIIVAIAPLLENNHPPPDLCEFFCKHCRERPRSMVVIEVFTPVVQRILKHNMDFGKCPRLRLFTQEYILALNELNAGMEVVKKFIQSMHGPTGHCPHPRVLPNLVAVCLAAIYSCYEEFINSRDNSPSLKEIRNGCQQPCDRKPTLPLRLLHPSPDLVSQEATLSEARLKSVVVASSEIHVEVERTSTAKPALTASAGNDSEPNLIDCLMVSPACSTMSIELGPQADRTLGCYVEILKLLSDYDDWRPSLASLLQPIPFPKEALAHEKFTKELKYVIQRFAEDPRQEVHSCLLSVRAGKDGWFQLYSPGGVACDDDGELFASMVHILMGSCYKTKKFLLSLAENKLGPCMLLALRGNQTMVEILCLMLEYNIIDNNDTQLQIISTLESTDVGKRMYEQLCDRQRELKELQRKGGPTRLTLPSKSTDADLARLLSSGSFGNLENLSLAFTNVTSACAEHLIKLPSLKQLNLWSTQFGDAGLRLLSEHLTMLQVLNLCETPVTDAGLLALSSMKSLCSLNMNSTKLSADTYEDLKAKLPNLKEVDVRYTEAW
UniProt Q14019, sequence (Q14019 whole entry, looked up): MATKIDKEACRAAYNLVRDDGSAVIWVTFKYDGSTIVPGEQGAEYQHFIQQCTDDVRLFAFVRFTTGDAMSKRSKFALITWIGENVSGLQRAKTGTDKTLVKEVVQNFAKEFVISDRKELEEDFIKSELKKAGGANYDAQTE
UniProt Q9NZN8, sequence (Q9NZN8 whole entry, looked up): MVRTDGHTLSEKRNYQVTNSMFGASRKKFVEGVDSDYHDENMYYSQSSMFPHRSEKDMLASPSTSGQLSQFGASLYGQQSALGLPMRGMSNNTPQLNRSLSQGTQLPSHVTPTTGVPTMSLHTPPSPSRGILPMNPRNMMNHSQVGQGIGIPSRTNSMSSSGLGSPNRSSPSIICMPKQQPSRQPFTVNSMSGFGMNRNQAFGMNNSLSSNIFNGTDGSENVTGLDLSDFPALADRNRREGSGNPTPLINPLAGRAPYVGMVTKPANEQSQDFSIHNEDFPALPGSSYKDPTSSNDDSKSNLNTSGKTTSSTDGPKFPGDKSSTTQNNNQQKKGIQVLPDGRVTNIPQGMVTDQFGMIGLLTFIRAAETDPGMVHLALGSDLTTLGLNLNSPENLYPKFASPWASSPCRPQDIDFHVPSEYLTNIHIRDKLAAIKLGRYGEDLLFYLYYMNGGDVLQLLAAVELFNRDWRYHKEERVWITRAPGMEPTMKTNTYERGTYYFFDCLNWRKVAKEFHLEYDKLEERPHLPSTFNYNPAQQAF
UniProt Q5EBM0, sequence (Q5EBM0 whole entry, looked up): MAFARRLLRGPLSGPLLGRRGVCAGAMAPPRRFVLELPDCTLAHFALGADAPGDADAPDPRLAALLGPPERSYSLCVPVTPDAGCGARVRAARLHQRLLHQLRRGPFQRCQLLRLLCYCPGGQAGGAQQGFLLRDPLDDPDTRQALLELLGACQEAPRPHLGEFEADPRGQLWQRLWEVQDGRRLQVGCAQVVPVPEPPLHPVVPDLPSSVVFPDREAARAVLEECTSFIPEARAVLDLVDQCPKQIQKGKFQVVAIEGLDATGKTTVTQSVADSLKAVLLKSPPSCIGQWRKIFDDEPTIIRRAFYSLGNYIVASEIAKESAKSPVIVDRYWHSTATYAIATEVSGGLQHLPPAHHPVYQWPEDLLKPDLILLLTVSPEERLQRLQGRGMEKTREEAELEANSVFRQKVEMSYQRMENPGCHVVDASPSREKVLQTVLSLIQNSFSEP
UniProt O15111, sequence (O15111 whole entry, looked up): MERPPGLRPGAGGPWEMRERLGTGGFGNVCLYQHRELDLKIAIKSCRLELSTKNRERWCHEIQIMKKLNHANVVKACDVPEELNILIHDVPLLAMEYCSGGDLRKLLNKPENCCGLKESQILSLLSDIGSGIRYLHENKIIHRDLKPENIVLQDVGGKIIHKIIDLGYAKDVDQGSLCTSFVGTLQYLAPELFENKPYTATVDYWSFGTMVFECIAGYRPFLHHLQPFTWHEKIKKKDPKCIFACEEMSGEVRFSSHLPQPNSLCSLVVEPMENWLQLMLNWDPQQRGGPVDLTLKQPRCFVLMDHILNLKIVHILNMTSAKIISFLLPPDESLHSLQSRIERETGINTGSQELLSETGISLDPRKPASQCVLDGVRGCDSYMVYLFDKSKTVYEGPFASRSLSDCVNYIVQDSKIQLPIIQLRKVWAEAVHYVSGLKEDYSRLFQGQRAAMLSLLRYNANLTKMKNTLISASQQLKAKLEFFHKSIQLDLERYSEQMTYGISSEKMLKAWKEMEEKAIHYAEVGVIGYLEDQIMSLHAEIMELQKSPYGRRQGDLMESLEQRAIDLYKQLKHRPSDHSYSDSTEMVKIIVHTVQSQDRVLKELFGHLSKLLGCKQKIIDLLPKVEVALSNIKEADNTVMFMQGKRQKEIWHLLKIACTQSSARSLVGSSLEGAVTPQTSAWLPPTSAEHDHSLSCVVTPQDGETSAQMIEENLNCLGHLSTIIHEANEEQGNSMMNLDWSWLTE
UniProt O76075, sequence (O76075 whole entry, looked up): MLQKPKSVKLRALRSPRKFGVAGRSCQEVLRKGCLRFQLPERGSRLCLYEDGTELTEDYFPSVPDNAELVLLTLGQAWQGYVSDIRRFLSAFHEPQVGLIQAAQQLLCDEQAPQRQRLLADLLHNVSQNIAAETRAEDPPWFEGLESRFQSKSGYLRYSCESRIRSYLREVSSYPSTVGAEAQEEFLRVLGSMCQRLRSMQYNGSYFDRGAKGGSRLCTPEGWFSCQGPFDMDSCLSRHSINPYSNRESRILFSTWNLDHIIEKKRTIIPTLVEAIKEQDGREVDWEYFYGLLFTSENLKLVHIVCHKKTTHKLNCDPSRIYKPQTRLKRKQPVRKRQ
UniProt Q8WWK9, sequence (Q8WWK9 whole entry, looked up): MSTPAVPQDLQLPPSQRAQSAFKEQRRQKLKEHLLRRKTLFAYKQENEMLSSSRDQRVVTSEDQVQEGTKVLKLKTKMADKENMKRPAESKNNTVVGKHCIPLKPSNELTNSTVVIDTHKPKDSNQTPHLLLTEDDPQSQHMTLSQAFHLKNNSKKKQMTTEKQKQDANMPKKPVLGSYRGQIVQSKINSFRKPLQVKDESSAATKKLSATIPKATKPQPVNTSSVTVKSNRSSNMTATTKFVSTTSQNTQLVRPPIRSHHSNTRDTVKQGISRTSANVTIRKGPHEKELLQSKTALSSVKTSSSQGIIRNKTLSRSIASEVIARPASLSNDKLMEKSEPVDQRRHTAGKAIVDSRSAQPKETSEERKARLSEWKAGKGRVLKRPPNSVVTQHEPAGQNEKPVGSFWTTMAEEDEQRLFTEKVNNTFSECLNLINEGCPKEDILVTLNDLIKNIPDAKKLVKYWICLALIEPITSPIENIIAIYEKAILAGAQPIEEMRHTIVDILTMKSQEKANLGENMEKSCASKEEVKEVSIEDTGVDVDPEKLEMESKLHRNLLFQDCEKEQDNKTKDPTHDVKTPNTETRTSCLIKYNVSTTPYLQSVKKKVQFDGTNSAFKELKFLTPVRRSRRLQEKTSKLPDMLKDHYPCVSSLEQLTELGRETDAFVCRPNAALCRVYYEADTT
UniProt Q9P003, sequence (Q9P003 whole entry, looked up): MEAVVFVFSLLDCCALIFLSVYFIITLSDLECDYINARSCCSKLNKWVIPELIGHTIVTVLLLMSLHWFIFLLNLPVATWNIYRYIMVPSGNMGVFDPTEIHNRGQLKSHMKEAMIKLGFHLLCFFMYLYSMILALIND
UniProt P50570, sequence (P50570 whole entry, looked up): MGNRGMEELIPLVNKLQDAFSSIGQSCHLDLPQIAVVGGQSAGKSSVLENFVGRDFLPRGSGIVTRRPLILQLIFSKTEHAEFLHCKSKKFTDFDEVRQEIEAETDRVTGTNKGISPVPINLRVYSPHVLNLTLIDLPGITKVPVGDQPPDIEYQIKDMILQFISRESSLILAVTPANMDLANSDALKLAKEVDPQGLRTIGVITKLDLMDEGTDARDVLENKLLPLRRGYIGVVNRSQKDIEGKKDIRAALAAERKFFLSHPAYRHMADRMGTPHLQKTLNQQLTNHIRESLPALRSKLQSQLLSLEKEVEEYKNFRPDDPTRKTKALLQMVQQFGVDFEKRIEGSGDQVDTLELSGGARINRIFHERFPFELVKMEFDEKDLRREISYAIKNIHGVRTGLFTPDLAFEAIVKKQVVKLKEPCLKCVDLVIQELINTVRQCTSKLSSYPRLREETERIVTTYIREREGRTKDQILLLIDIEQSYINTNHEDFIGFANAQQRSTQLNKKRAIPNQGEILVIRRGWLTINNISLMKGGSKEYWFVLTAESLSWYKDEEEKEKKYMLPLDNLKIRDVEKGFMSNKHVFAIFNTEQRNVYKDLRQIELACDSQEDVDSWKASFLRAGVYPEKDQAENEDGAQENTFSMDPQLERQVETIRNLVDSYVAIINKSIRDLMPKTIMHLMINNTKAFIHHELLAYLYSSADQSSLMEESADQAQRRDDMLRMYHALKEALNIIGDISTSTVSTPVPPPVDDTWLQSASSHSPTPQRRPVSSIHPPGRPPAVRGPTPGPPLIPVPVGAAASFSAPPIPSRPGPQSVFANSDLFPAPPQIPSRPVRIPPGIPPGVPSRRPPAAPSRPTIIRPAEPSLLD

Compound in this test: C#Cc1cccc(Nc2ncnc3cc(OCCOC)c(OCCOC)cc23)c1 [erlotinib]
The test can be described thus: log2 fold change, soluble protein after heating vs DMSO (PISA); higher = thermal stabilisation; K562 lysate, 10 uM; active = over 0.2 and 3.5 SD of the protein, either way, in both replicates (recomputed). A digest of the protocol:
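Log-two fold change in thermal stability relative to solvent controls is reported from duplicates. For each sample, crude K562 extract from dounce-homogenised pellets in PBS pH 7.4 with 1 mM MgCl2, at 1 mg/mL protein, was treated with 10 μM compound for 30 min. Aliquots heated for 3 min across 48°C-58°C were pooled, brought to 0.5% NP-40 at 4°C and cleared at 21,000xg for 90 min. The supernatant was quantified by TMTpro 16plex LC-MS/MS with channel sums equalised.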
For DLGAP5 (UniProt Q15398), the log2 fold change is -0.015.
As for DCTN1 (UniProt Q14203), the log2 fold change is 0.007.
For DOCK10 (UniProt Q96BY6), the log2 fold change is -0.23.
In the case of DFFB (UniProt O76075), the log2 fold change is -0.055.
With CWC22 (UniProt Q9HCG8) the figure was 0.058; with CHMP4A isoform 2 (UniProt Q9BY43), -0.046; with DDX54 isoform 2 (UniProt Q8TDD1), -0.088.
With DLG3 isoform 2 (UniProt Q92796) the figure was -0.048.
With COG3 (UniProt Q96JB2) the figure was 0.045; with CMPK2 (UniProt Q5EBM0), -0.019.
For CNOT6L (UniProt Q96LI5), the log2 fold change was -0.011.
Regarding CSK (UniProt P41240), the log2 fold change was 0.045.
Turning to CYP24A1 (UniProt Q07973), the log2 fold change is 0.015.
For DAZAP1 (UniProt Q96EP5), the log2 fold change was -0.017.
As for CNIH4 (UniProt Q9P003), the log2 fold change was 0.049.
As to DNM2 (UniProt P50570), the log2 fold change is 0.045.
For CMIP (UniProt Q8IY22), the log2 fold change was 0.003.
As to COQ9 (UniProt O75208), the log2 fold change is -0.015.
For CNOT2 (UniProt Q9NZN8), the log2 fold change was 0.016.
Regarding DOCK8 (UniProt Q8NF50), the log2 fold change was -0.001.
With CSNK2B (UniProt P67870), the log2 fold change was 0.045.
For CPT1A (UniProt P50416), the log2 fold change was -0.029.
In the case of DNAH10 (UniProt Q8IVF4), the log2 fold change was 0.003.
The figure for CKAP2 (UniProt Q8WWK9) is 0; for CIC (UniProt I3L2J0) it is 0.013; for COTL1 (UniProt Q14019) it is -0.012.
The figure for CHORDC1 (UniProt Q9UHD1) is 0.015.
CXorf38 (UniProt Q8TB03): the log2 fold change was 0.068.
With DHFR (UniProt P00374), the log2 fold change was 0.031.
Take CORO1A (UniProt P31146): the log2 fold change was 0.077.
Consider CHUK (UniProt O15111), for which the log2 fold change is -0.005.
In the case of DIAPH3 (UniProt Q9NSV4), the log2 fold change was 0.042.
As to CIP2A (UniProt Q8TCG1), the log2 fold change was 0.057.
As to CIAO2A (UniProt Q9H5X1), the log2 fold change was -0.052.
